# Source: PubChem (The Scripps Research Institute Molecular Screening Center)
# TTR transcr act: TTR transcription activation, primary screen | activation, % at 16.7 µM | SH-SY5Y TTR promoter Gaussia luciferase, luminescence; 100% = recombinant luciferase protein wells | 92,000 compounds, 1.3% hits | AID 1117267;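 active = activation above the mean of all tested compounds plus 3 SD, cut at about 9.5% in these data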;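 also: cells exposed to compounds for one day before reading; 0% = median of all test compound wells on the plate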
# TTR inh HuH7: HuH7 TTR transcription inhibition, counter-screen. shares compounds with TTR transcr act. HuH7 TTR promoter-Gaussia luciferase reporter, luminescence. inhibition, % at 16.7 µM. 1,100 compounds, 4% hits;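 active = average inhibition above the solvent-only control wells' mean plus 3 SD, cut at about 15% in these data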;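 also: 0% = cells with DMSO only and 100% = cells with inhibitor control FD; inhibitors lower well luminescence so higher value means more inhibition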
# TTR up confirm: human TTR transcription activation, confirmation. shares compounds with TTR transcr act. SHSY5Y TTR promoter Gaussia luciferase, luminescence; 100% = purified Lucia enzyme wells, no cells. activation, % at 16.7 µM. 1,100 tested, under 10 active. AID 1117280;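 active = mean activation above a set limit taken from the earlier primary screen, cut at about 11% in these data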;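 also: 0% = DMSO-treated cells and 100% = recombinant Lucia luciferase without cells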
# * hit, by the source's call. Shown is part of a subset that was picked to be rich in hits.
SMILES,TTR transcr act,others
CC(=O)C1CCC2C3CCC4CC(O)CCC4(C)C3C(=O)CC12C (configuration not stated),12*,TTR inh HuH7=-7;TTR up confirm=-1
CCN1CCN(c2nc([N+](=O)[O-])nn2C)CC1,14*,TTR inh HuH7=-4;TTR up confirm=0
COP(=O)(C(=O)Nc1ccccc1)C(CC(C)C)NC(=O)OCc1ccccc1 (configuration not stated),2,
O=c1[nH]c(=S)n(-c2ccc(Cl)cc2)c(O)c1C=Nc1ccc(N2CCOCC2)cc1,-2,
Nc1ccc(-c2ccc(N)cc2)cc1,2,
CCC(NC(=O)OCc1ccccc1)P(=O)(Oc1ccccc1)Oc1ccccc1 (configuration not stated),0,
COC(=O)C1C(c2ccc(F)cc2)CC2CCC1N2C (configuration not stated),0,
Brc1csc(N2CCNCC2)n1,0,
O=S(=O)(c1ccc(Cl)cc1)N1Cc2cc(Br)ccc2-n2nncc2C1,0,
CC(C)C(CN1CCC(C)(c2cccc(O)c2)[C@@H](C)C1)NC(=O)C1Cc2ccc(O)cc2CN1 (some centres not stated),1,
CCOC(=O)[C@]12Cc3cc(C)ccc3[C@H]1N(C1CCCCC1)C(=O)c1cc(OC)ccc12,-7,
